Experimental data: paper PMC11006913
Changes are numbered by the printed parent chain.

biological target: T1, NKX2-6 (Homo sapiens, UniProt A6NCS4 118-204); assay: PBM; 200 nM protein, PBS; details: dsDNA, one strand shown
T1 sequence: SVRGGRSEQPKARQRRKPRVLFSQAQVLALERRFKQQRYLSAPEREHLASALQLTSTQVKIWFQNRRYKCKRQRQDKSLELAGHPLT

| Sequence | binding signal |
| --- | --- |
| ACGGCACG | 9.26 upbm affinity estimate (log intensity, higher = more binding, comparable within an allelic series) |
| CCGGGAAC | 9.33 upbm affinity estimate (log intensity, higher = more binding, comparable within an allelic series) |
| AGACGGCC | 9.28 upbm affinity estimate (log intensity, higher = more binding, comparable within an allelic series) |
| CAGCCGTC | 9.5 upbm affinity estimate (log intensity, higher = more binding, comparable within an allelic series) |
| AGCCCTCA | 11.1 upbm affinity estimate (log intensity, higher = more binding, comparable within an allelic series) |
| AGTGCCAC | 11.6 upbm affinity estimate (log intensity, higher = more binding, comparable within an allelic series) |
| ATCCCAGG | 9.47 upbm affinity estimate (log intensity, higher = more binding, comparable within an allelic series) |
| CGTCCGTA | 9.42 upbm affinity estimate (log intensity, higher = more binding, comparable within an allelic series) |
| TGGTACCA | 9.64 upbm affinity estimate (log intensity, higher = more binding, comparable within an allelic series) |
| CCTTAATC | 11.3 upbm affinity estimate (log intensity, higher = more binding, comparable within an allelic series) |
| GTTCCACA | 9.21 upbm affinity estimate (log intensity, higher = more binding, comparable within an allelic series) |
| GCTATTGA | 11.7 upbm affinity estimate (log intensity, higher = more binding, comparable within an allelic series) |
| CGCGGACG | 9.09 upbm affinity estimate (log intensity, higher = more binding, comparable within an allelic series) |
| GAAGAGCA | 11.4 upbm affinity estimate (log intensity, higher = more binding, comparable within an allelic series) |
| ACGGACGA | 9.27 upbm affinity estimate (log intensity, higher = more binding, comparable within an allelic series) |
| CTTAAGGC | 11.5 upbm affinity estimate (log intensity, higher = more binding, comparable within an allelic series) |
| CTCTCATC | 11.6 upbm affinity estimate (log intensity, higher = more binding, comparable within an allelic series) |

| Sequence | binding signal |
| --- | --- |
| CACTCTGG | 11.6 upbm affinity estimate (log intensity, higher = more binding, comparable within an allelic series) |
| CAGGCACA | 9.47 upbm affinity estimate (log intensity, higher = more binding, comparable within an allelic series) |
| GCTAAGTA | 12.9 upbm affinity estimate (log intensity, higher = more binding, comparable within an allelic series) |
| ACGGCCAG | 9.26 upbm affinity estimate (log intensity, higher = more binding, comparable within an allelic series) |
| CGGGACGC | 9.53 upbm affinity estimate (log intensity, higher = more binding, comparable within an allelic series) |
| CCCAAGGC | 9.12 upbm affinity estimate (log intensity, higher = more binding, comparable within an allelic series) |
| GATACTTA | 13.3 upbm affinity estimate (log intensity, higher = more binding, comparable within an allelic series) |
| CAGACTAG | 9.38 upbm affinity estimate (log intensity, higher = more binding, comparable within an allelic series) |
| AGTTGCTG | 9.45 upbm affinity estimate (log intensity, higher = more binding, comparable within an allelic series) |
| CCCGTTCG | 9.17 upbm affinity estimate (log intensity, higher = more binding, comparable within an allelic series) |
| GCGTCGCA | 9.48 upbm affinity estimate (log intensity, higher = more binding, comparable within an allelic series) |
| ACCTCTCA | 12 upbm affinity estimate (log intensity, higher = more binding, comparable within an allelic series) |
| AAATACTC | 11.4 upbm affinity estimate (log intensity, higher = more binding, comparable within an allelic series) |
| CAGGGTCG | 9.43 upbm affinity estimate (log intensity, higher = more binding, comparable within an allelic series) |
| CCCGGAAA | 9.48 upbm affinity estimate (log intensity, higher = more binding, comparable within an allelic series) |
| CCGGCACC | 9.34 upbm affinity estimate (log intensity, higher = more binding, comparable within an allelic series) |

biological target: T2, PAX4 (Homo sapiens, UniProt O43316 9-242, R200Q); assay: PBM; 200 nM protein, PBS; details: dsDNA, one strand shown
T2 sequence: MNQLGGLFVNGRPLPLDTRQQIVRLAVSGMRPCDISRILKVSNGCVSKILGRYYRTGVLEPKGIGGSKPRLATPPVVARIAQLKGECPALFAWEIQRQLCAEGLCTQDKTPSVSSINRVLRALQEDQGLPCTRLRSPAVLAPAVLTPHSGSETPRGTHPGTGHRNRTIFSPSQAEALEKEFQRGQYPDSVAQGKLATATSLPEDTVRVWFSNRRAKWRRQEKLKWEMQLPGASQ

| Sequence | binding signal |
| --- | --- |
| AAATTAGA | 11.9 upbm affinity estimate (log intensity, higher = more binding, comparable within an allelic series) |
| GTAAATTA | 11.9 upbm affinity estimate (log intensity, higher = more binding, comparable within an allelic series) |
| GAAATTAA | 11.9 upbm affinity estimate (log intensity, higher = more binding, comparable within an allelic series) |

biological target: PITX2 (Homo sapiens, UniProt Q99697 72-157); assay: PBM; 200 nM protein, PBS; details: dsDNA, one strand shown

| Sequence | binding signal |
| --- | --- |
| AAGATAAT | 10.6 upbm affinity estimate (log intensity, higher = more binding, comparable within an allelic series) |
| ATAGGCTC | 9.54 upbm affinity estimate (log intensity, higher = more binding, comparable within an allelic series) |
| GGATTTAA | 12.5 upbm affinity estimate (log intensity, higher = more binding, comparable within an allelic series) |

biological target: T3, NKX2-6 (Homo sapiens, UniProt A6NCS4 118-204, F151L); assay: PBM; 200 nM protein, PBS; details: dsDNA, one strand shown
T3 sequence: T1 sequence with F34L

| Sequence | binding signal |
| --- | --- |
| ACGGCACG | 9.49 upbm affinity estimate (log intensity, higher = more binding, comparable within an allelic series) |
| CCGGGAAC | 9.31 upbm affinity estimate (log intensity, higher = more binding, comparable within an allelic series) |
| AGACGGCC | 9.16 upbm affinity estimate (log intensity, higher = more binding, comparable within an allelic series) |
| CAGCCGTC | 9.26 upbm affinity estimate (log intensity, higher = more binding, comparable within an allelic series) |
| AGCCCTCA | 9.52 upbm affinity estimate (log intensity, higher = more binding, comparable within an allelic series) |
| AGTGCCAC | 9.9 upbm affinity estimate (log intensity, higher = more binding, comparable within an allelic series) |
| ATCCCAGG | 9.43 upbm affinity estimate (log intensity, higher = more binding, comparable within an allelic series) |
| CGTCCGTA | 9.44 upbm affinity estimate (log intensity, higher = more binding, comparable within an allelic series) |
| TGGTACCA | 9.28 upbm affinity estimate (log intensity, higher = more binding, comparable within an allelic series) |
| CCTTAATC | 9.82 upbm affinity estimate (log intensity, higher = more binding, comparable within an allelic series) |
| GTTCCACA | 9.42 upbm affinity estimate (log intensity, higher = more binding, comparable within an allelic series) |
| GCTATTGA | 9.84 upbm affinity estimate (log intensity, higher = more binding, comparable within an allelic series) |
| CGCGGACG | 9.22 upbm affinity estimate (log intensity, higher = more binding, comparable within an allelic series) |
| GAAGAGCA | 9.71 upbm affinity estimate (log intensity, higher = more binding, comparable within an allelic series) |
| ACGGACGA | 9.49 upbm affinity estimate (log intensity, higher = more binding, comparable within an allelic series) |
| CTTAAGGC | 9.76 upbm affinity estimate (log intensity, higher = more binding, comparable within an allelic series) |
| CTCTCATC | 9.79 upbm affinity estimate (log intensity, higher = more binding, comparable within an allelic series) |

| Sequence | binding signal |
| --- | --- |
| CACTCTGG | 9.66 upbm affinity estimate (log intensity, higher = more binding, comparable within an allelic series) |
| CAGGCACA | 9.38 upbm affinity estimate (log intensity, higher = more binding, comparable within an allelic series) |
| GCTAAGTA | 10.4 upbm affinity estimate (log intensity, higher = more binding, comparable within an allelic series) |
| ACGGCCAG | 9.26 upbm affinity estimate (log intensity, higher = more binding, comparable within an allelic series) |
| CGGGACGC | 9.25 upbm affinity estimate (log intensity, higher = more binding, comparable within an allelic series) |
| CCCAAGGC | 9.27 upbm affinity estimate (log intensity, higher = more binding, comparable within an allelic series) |
| GATACTTA | 10.5 upbm affinity estimate (log intensity, higher = more binding, comparable within an allelic series) |
| CAGACTAG | 9.36 upbm affinity estimate (log intensity, higher = more binding, comparable within an allelic series) |
| AGTTGCTG | 9.39 upbm affinity estimate (log intensity, higher = more binding, comparable within an allelic series) |
| CCCGTTCG | 9.43 upbm affinity estimate (log intensity, higher = more binding, comparable within an allelic series) |
| GCGTCGCA | 9.49 upbm affinity estimate (log intensity, higher = more binding, comparable within an allelic series) |
| ACCTCTCA | 9.82 upbm affinity estimate (log intensity, higher = more binding, comparable within an allelic series) |
| AAATACTC | 9.88 upbm affinity estimate (log intensity, higher = more binding, comparable within an allelic series) |
| CAGGGTCG | 9.26 upbm affinity estimate (log intensity, higher = more binding, comparable within an allelic series) |
| CCCGGAAA | 9.48 upbm affinity estimate (log intensity, higher = more binding, comparable within an allelic series) |
| CCGGCACC | 9.34 upbm affinity estimate (log intensity, higher = more binding, comparable within an allelic series) |

biological target: NKX3-2 (Homo sapiens, UniProt P78367 192-278, P234S); assay: PBM; 200 nM protein, PBS; details: dsDNA, one strand shown
Sequence (P78367 192-278 P234S): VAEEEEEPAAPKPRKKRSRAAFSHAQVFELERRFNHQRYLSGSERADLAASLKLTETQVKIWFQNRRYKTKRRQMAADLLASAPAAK

| Sequence | binding signal |
| --- | --- |
| CCGGGAAC | 10.5 upbm affinity estimate (log intensity, higher = more binding, comparable within an allelic series) |
| AGCCCTCA | 11.5 upbm affinity estimate (log intensity, higher = more binding, comparable within an allelic series) |
| CTCTCATC | 11.7 upbm affinity estimate (log intensity, higher = more binding, comparable within an allelic series) |
| AGTTGCTG | 10.7 upbm affinity estimate (log intensity, higher = more binding, comparable within an allelic series) |
| CCCGTTCG | 10.5 upbm affinity estimate (log intensity, higher = more binding, comparable within an allelic series) |

biological target: NKX3-2 (Homo sapiens, UniProt P78367 192-278); assay: PBM; 200 nM protein, PBS; details: dsDNA, one strand shown
Sequence (P78367 192-278): as the sequence (P78367 192-278 P234S) above, with S43P counted along it

| Sequence | binding signal |
| --- | --- |
| CCGGGAAC | 10.5 upbm affinity estimate (log intensity, higher = more binding, comparable within an allelic series) |
| AGCCCTCA | 11.6 upbm affinity estimate (log intensity, higher = more binding, comparable within an allelic series) |
| CTCTCATC | 11.9 upbm affinity estimate (log intensity, higher = more binding, comparable within an allelic series) |
| AGTTGCTG | 10.6 upbm affinity estimate (log intensity, higher = more binding, comparable within an allelic series) |
| CCCGTTCG | 10.5 upbm affinity estimate (log intensity, higher = more binding, comparable within an allelic series) |
